Among the data in paper PMC7819943, “Rice protein-binding microarrays: a tool to detect cis-acting elements near promoter regions in rice” are binding signal values, retold here.

In all, about 39,000 sequences were measured (“fluorescence intensity (a.u.)”: median about 4,300, highest 2% from about 39,000 on). The sample as a whole holds a higher share of the highest values than the screen did.

The target of the assay is T1, OsSMF1 (Oryza sativa, UniProt Q6ZLB0 1-436).
T1 sequence: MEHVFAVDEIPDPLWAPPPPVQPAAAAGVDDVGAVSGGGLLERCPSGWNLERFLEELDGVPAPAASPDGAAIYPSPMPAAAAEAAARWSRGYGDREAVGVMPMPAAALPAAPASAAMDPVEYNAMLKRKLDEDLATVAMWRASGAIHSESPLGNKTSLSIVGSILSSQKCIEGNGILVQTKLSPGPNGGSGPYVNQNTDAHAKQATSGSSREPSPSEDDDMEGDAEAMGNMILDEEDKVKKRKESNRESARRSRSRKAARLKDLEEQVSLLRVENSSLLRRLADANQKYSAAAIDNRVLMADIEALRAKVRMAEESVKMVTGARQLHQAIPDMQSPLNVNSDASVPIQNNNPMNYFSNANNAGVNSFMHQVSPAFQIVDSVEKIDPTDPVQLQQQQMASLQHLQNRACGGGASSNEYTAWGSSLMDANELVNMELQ
Kind of assay: protein-binding microarray (RPBM); PBS, 2% BSA, 51.3 ng/ul salmon testes DNA, 50 uM zinc acetate, 200 nM TF, 25 C, 1 h; high values mean tight binding. The note with it: protein: recombinant; tags: N-terminal polyhistidine and DsRed monomer fusion (pET32a); chain copies: 2; label: CyDye5-dUTP incorporated in the synthesized complementary strand; 3' TTTTT single-stranded linker to array surface; dsDNA, one strand shown. The essentials: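 Transcription factors were made in E. coli BL21-CodonPlus as N-terminal fusions to a polyhistidine tag and DsRed, then purified on Ni–NTA. After primer extension with Cy5-dUTP and blocking with 2% BSA, a custom Agilent array was exposed for 1 h at 25 °C to 200 nM protein in PBS, 2% BSA, salmon testes DNA and 50 µM zinc acetate. Washed arrays were scanned on an Axon 4000B, and the binding signal is per-feature fluorescence intensity in arbitrary units.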
Consider “CAAGAGAAAATAGCCAAAATAATAGCAGTAAGAACACAATCGGAGTCACCTAGTGCAG”, for which the binding signal was 15400 fluorescence intensity (a.u.). For “AACTGCAGCAATATCACTCCCTCCAAATCAGCACATGCATCGGAGTCACCTAGTGCAG” the value was 3560 fluorescence intensity (a.u.); for “ATGGGGAATCTGGCACCTTTGGCTACTGGTGATTCAGTGTCGGAGTCACCTAGTGCAG”, 3510 fluorescence intensity (a.u.). As to “AGCGAGAGAAGATGCTGACGTGGCATCATGACATGTGGGGCGGAGTCACCTAGTGCAG”, the binding signal was 19300 fluorescence intensity (a.u.). The figure for “GTGGAGGCGAGGCGGCGAGAGGCGGGTAGCAGTGGAGGAGCGGAGTCACCTAGTGCAG” is 3430 fluorescence intensity (a.u.). For “CCCTAGCCCTCGCCCTGGTCCGTCCGGCGTGGCGCGCGCTCGGAGTCACCTAGTGCAG” the value was 5150 fluorescence intensity (a.u.); for “ACAGGCGAGGGTGGAACCCCGCGTGGCGAGAGCGTTGCGGCGGAGTCACCTAGTGCAG”, 4270 fluorescence intensity (a.u.). Take “ATCTAGCGACGAGAAGAGAGGAAGGGAGGGAGGCGTCACGCGGAGTCACCTAGTGCAG”: the binding signal was 3830 fluorescence intensity (a.u.). In the case of “TGTTTATTGGCTTTGTCATATGATAAATGAATTAATTGTTCGGAGTCACCTAGTGCAG”, the binding signal was 30500 fluorescence intensity (a.u.). In the case of “TTTGAAACCCCTCCTCCTCCTCCTTCCCCAACACACAATCCGGAGTCACCTAGTGCAG”, the binding signal is 3250 fluorescence intensity (a.u.). For “GGCGGCGCCGACGACTCCGCGCCGCTCGGCCTCATCGTCGCGGAGTCACCTAGTGCAG”, the binding signal is 3190 fluorescence intensity (a.u.). On to “AAATACATCCAAGAACACAATATATTCCAATATTTTGTCACGGAGTCACCTAGTGCAG”, for which the binding signal was 34500 fluorescence intensity (a.u.). In the case of “TGTGGGGTCCACGTAATGCCACGTCAGCGCAACCTAGGAACGGAGTCACCTAGTGCAG”, the binding signal was 37100 fluorescence intensity (a.u.). Turning to “ACCAAACATTACCTAATGCAATCGAACTATCGAAGACATGCGGAGTCACCTAGTGCAG”, the binding signal is 3700 fluorescence intensity (a.u.). For the sequence “CACCATTTTGGGCCGACACATCAAGCAGGCCAACGCGCAGCGGAGTCACCTAGTGCAG”, the binding signal is 3300 fluorescence intensity (a.u.). “TTTCCCTGATAATAATAACCGACACGCGTAAGCTCTTGAACGGAGTCACCTAGTGCAG”: the binding signal is 3360 fluorescence intensity (a.u.).

In the case of “GAGAGTCGCCTTGTCAACATATGGCAGATGCAGCTGGTGCCGGAGTCACCTAGTGCAG”, the binding signal was 61100 fluorescence intensity (a.u.). The figure for “CGTGGCACTTAGCGATGAGTGCTGTCGTCAGTAGCAATCCCGGAGTCACCTAGTGCAG” is 4620 fluorescence intensity (a.u.); for “ATCGTGATGCAAATGTCGAACTTGGAAGATATCCATGGATCGGAGTCACCTAGTGCAG” it is 39000 fluorescence intensity (a.u.); for “AGAGGGGCAGAGAGAGAGAGTGAGTGAGAAAGAGATCAAGCGGAGTCACCTAGTGCAG” it is 56600 fluorescence intensity (a.u.). With “TCGATTCATTCGTTCCTTGGGTCGTGTCAGCATGGCCCATCGGAGTCACCTAGTGCAG”, the binding signal was 11100 fluorescence intensity (a.u.). With “CACGTGGGACGAAAACTAGGTCAACATCGCCACGTCAGCGCGGAGTCACCTAGTGCAG”, the binding signal was 45900 fluorescence intensity (a.u.). Consider “CCACAAACATGCAAGACCAAATTCAACTTCTACAAGTTGTCGGAGTCACCTAGTGCAG”, for which the binding signal is 13900 fluorescence intensity (a.u.). Consider “GAAAGGAAGAGGTGGAGGAAGTGAGACCCACTGACTTGTGCGGAGTCACCTAGTGCAG”, for which the binding signal was 24500 fluorescence intensity (a.u.). On to “TCCCTCCTCCCCGTCGTCACAAGCCACGTCATCGATCCGCCGGAGTCACCTAGTGCAG”, for which the binding signal was 40000 fluorescence intensity (a.u.). The figure for “GATACGCGGCGGCTGAGTCAGCGTGGGACCCACGTGGGCCCGGAGTCACCTAGTGCAG” is 13000 fluorescence intensity (a.u.).

Consider “TGGCTTCACTTGCAACGGTACAAGAACCACCATCACTTCCCGGAGTCACCTAGTGCAG”, for which the binding signal was 40100 fluorescence intensity (a.u.). The figure for “GATCAATCATCCTTGTTCACAAGGCTGCCTGACATGGATGCGGAGTCACCTAGTGCAG” is 3730 fluorescence intensity (a.u.); for “ACATGCCGCTAGGAAATATCCCATCCGGTGCCTGTCTAGACGGAGTCACCTAGTGCAG” it is 3150 fluorescence intensity (a.u.). For “GGCGCCAGCCCCGGTGCCGGGGAGTGTGGCGGAGCGGGAGCGGAGTCACCTAGTGCAG” the value was 3910 fluorescence intensity (a.u.); for “ATTAGTATTCCCTCCCATCATTAATATATGACGTTAGTGTCGGAGTCACCTAGTGCAG”, 4550 fluorescence intensity (a.u.); for “TAGTTTCACTTATTATTTATTTCAGTAAAAGAAAGTTTCCCGGAGTCACCTAGTGCAG”, 3690 fluorescence intensity (a.u.). The figure for “AAGAGATGGGGATTAAACCAATTGGGCCGAAAGATATGTCCGGAGTCACCTAGTGCAG” is 41200 fluorescence intensity (a.u.).

For “CTCCTGGTACGCCTCGCTCAGCTCGTCCACCGTCGCCTCCCGGAGTCACCTAGTGCAG”, the binding signal is 3750 fluorescence intensity (a.u.).

For the sequence “GTAAACGCATGCCTTTTCGCAAATTTGTAAAACGAAACGACGGAGTCACCTAGTGCAG”, the binding signal is 31500 fluorescence intensity (a.u.). For “TTGGCTGGAGCATCGTCACTACTATTCGACACTAAGGTGTCGGAGTCACCTAGTGCAG” the value was 3240 fluorescence intensity (a.u.); for “AGAGAGGGAAGGGAGGGAGGGAGGGAGGAGGGAGAGATCTCGGAGTCACCTAGTGCAG”, 6770 fluorescence intensity (a.u.). As to “GTCTGGCTGCTGATGGTGATGATGCTGACTTGTGACGAGTCGGAGTCACCTAGTGCAG”, the binding signal was 3620 fluorescence intensity (a.u.). “AAGCTCCCCGGCCAGGCCGCCATCGGCCACGTGAGGTACTCGGAGTCACCTAGTGCAG”: the binding signal is 4540 fluorescence intensity (a.u.). With “AAGAGGATCGCAATCGTGAAAACTTCGCAAGTGTTCAGAACGGAGTCACCTAGTGCAG”, the binding signal was 59100 fluorescence intensity (a.u.). In the case of “CGGTGATCCCATACTTGGCACGTACACGTGCCCTCTTGATCGGAGTCACCTAGTGCAG”, the binding signal was 6030 fluorescence intensity (a.u.). Regarding “GAATTTATGGTTGAATACTTAACTTAAAATCCAAGGAACCCGGAGTCACCTAGTGCAG”, the binding signal is 3220 fluorescence intensity (a.u.). Regarding “CGAATAAGCCCTTAATGTGTACGTTATTTGGTTTATCCACCGGAGTCACCTAGTGCAG”, the binding signal was 3240 fluorescence intensity (a.u.).

In the case of “AACATATTAGAATATCGGTCTTAAATTAAATCCCATATAACGGAGTCACCTAGTGCAG”, the binding signal is 29100 fluorescence intensity (a.u.). As to “TTAATGATTTTATTTGAATGGATCAGGGTCCAATTTGCTGCGGAGTCACCTAGTGCAG”, the binding signal was 55800 fluorescence intensity (a.u.).
